Assays:
Roseburia intestinalis = assay: growth AUC relative to DMSO control (median of replicates) (fraction); higher = more growth (less inhibition), active = hit call of the paper; settings: 20 µM; 24 h
Procedure, shortened: (§1)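 OD600 was recorded every hour for 24 h in anaerobic monocultures of gut bacteria kept at 37 °C in mGAM, seeded at OD600 0.05 and given 20 µM compound in 1% DMSO. The area under each growth curve was scaled to the plate median of solvent-only wells, or to row and column medians for the industrial chemical plate. Before this step, the minimum OD was set to 0. Reported values are medians of three biological replicates run on separate days.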

Streptococcus salivarius = assay: as above; settings: 20 µM; 24 h
Procedure, shortened: as §1

CC(C)=CC1C(C(=O)OCN2C(=O)C3=C(CCCC3)C2=O)C1(C)C (centres undefined)
growth AUC (Roseburia intestinalis): 0.988 (inactive) | growth AUC (Streptococcus salivarius): 1.01 (inactive)

CCOP(=S)(OCC)Oc1cc(Cl)c(SC)cc1Cl
growth AUC (Roseburia intestinalis): 0.994 (inactive) | growth AUC (Streptococcus salivarius): 1.01 (inactive)

O=S1(=O)OCC2C(CO1)C1(Cl)C(Cl)=C(Cl)C2(Cl)C1(Cl)Cl (centres undefined)
growth AUC (Roseburia intestinalis): 0.915 (inactive) | growth AUC (Streptococcus salivarius): 0.991 (inactive)

Nc1ccc(Cc2ccc(N)c(Cl)c2)cc1Cl
growth AUC (Roseburia intestinalis): 1.1 (inactive) | growth AUC (Streptococcus salivarius): 1.09 (inactive)

COP(=O)(OC)Oc1ccc(S(C)=O)c(C)c1 (centres undefined)
growth AUC (Roseburia intestinalis): 1.01 (inactive) | growth AUC (Streptococcus salivarius): 1.01 (inactive)

CCCN(CCC)c1c([N+](=O)[O-])cc(C(C)C)cc1[N+](=O)[O-]
growth AUC (Roseburia intestinalis): 1.01 (inactive) | growth AUC (Streptococcus salivarius): 0.99 (inactive)

Clc1cc(Cl)nc(-c2ccccc2)n1
growth AUC (Roseburia intestinalis): 0.956 (inactive) | growth AUC (Streptococcus salivarius): 0.99 (inactive)

CC(C)(C)C(O)C(Oc1ccc(-c2ccccc2)cc1)n1cncn1 (mixture of isomers)
growth AUC (Roseburia intestinalis): 1.02 (inactive) | growth AUC (Streptococcus salivarius): 1.01 (inactive)

CCOC(=O)CC(SP(=S)(OC)OC)C(=O)OCC (centres undefined)
growth AUC (Roseburia intestinalis): 0.99 (inactive) | growth AUC (Streptococcus salivarius): 0.939 (inactive)

CC1=NNC(=O)N(/N=C/c2cccnc2)C1
growth AUC (Roseburia intestinalis): 1.01 (inactive) | growth AUC (Streptococcus salivarius): 1.04 (inactive)

Cc1occc1C(=O)Nc1ccccc1
growth AUC (Roseburia intestinalis): 0.996 (inactive) | growth AUC (Streptococcus salivarius): 0.995 (inactive)

CCCCN(CCCC)SN(C)C(=O)Oc1cccc2c1OC(C)(C)C2
growth AUC (Roseburia intestinalis): 0.942 (inactive) | growth AUC (Streptococcus salivarius): 1 (inactive)

CON(C)C(=O)Nc1ccc(Cl)cc1
growth AUC (Roseburia intestinalis): 1.02 (inactive) | growth AUC (Streptococcus salivarius): 1.04 (inactive)

COC(=O)c1ccccc1CS(=O)(=O)NC(=O)Nc1nc(OC)cc(OC)n1
growth AUC (Roseburia intestinalis): 0.964 (inactive) | growth AUC (Streptococcus salivarius): 1.01 (inactive)

O=C1C[C@@H]2OCC=C3CN4CC[C@]56c7ccccc7N1[C@H]5[C@H]2[C@H]3C[C@H]46
growth AUC (Roseburia intestinalis): 0.998 (inactive) | growth AUC (Streptococcus salivarius): 0.968 (inactive)

COP(=O)(OC)SCn1c(=O)oc2cc(Cl)cnc21
growth AUC (Roseburia intestinalis): 1.06 (inactive) | growth AUC (Streptococcus salivarius): 0.978 (inactive)

CC(C)(O)C(Cl)(Cl)Cl.CC(C)(O)C(Cl)(Cl)Cl.O
growth AUC (Roseburia intestinalis): 1.01 (inactive) | growth AUC (Streptococcus salivarius): 1.05 (inactive)

CC(=O)CC(c1ccc(Cl)cc1)c1c(O)c2ccccc2oc1=O (centres undefined)
growth AUC (Roseburia intestinalis): 1.04 (inactive) | growth AUC (Streptococcus salivarius): 0.987 (inactive)

CC1CNC(=S)N1 (centres undefined)
growth AUC (Roseburia intestinalis): 1.02 (inactive) | growth AUC (Streptococcus salivarius): 1 (inactive)

COP(=O)(OC)C(O)C(Cl)(Cl)Cl (centres undefined)
growth AUC (Roseburia intestinalis): 1 (inactive) | growth AUC (Streptococcus salivarius): 1.02 (inactive)

CCOC(=O)N(C)C(=O)CSP(=S)(OCC)OCC
growth AUC (Roseburia intestinalis): 1.03 (inactive) | growth AUC (Streptococcus salivarius): 1 (inactive)

COCC(=O)N(c1c(C)cccc1C)C(C)C(=O)OC (centres undefined)
growth AUC (Roseburia intestinalis): 1.01 (inactive) | growth AUC (Streptococcus salivarius): 0.986 (inactive)

O=C(O)C(F)(F)C(F)(F)C(F)(F)C(F)(F)C(F)(F)C(F)(F)C(F)(F)C(F)(F)F
growth AUC (Roseburia intestinalis): 0.975 (inactive) | growth AUC (Streptococcus salivarius): 0.998 (inactive)

CC1(C)OC(c2ccco2)CN1C(=O)C(Cl)Cl (centres undefined)
growth AUC (Roseburia intestinalis): 1.03 (inactive) | growth AUC (Streptococcus salivarius): 1.01 (inactive)

CNC(=O)Oc1ccccc1OC(C)C
growth AUC (Roseburia intestinalis): 1.01 (inactive) | growth AUC (Streptococcus salivarius): 0.98 (inactive)

CNC(=O)O/N=C(\C)C(C)S(C)(=O)=O (centres undefined)
growth AUC (Roseburia intestinalis): 0.95 (inactive) | growth AUC (Streptococcus salivarius): 0.972 (inactive)

CCNc1nc(Cl)nc(NCC)n1
growth AUC (Roseburia intestinalis): 0.968 (inactive) | growth AUC (Streptococcus salivarius): 1.03 (inactive)

COC(=O)NCc1cc(/C(C)=N/OCc2cccc(C)n2)ccc1Cl
growth AUC (Roseburia intestinalis): 0.957 (inactive) | growth AUC (Streptococcus salivarius): 1.01 (inactive)

Clc1cccc(C(Cl)(Cl)Cl)n1
growth AUC (Roseburia intestinalis): 1 (inactive) | growth AUC (Streptococcus salivarius): 0.959 (inactive)

CC(C)c1ccc(NC(=O)N(C)C)cc1
growth AUC (Roseburia intestinalis): 0.95 (inactive) | growth AUC (Streptococcus salivarius): 0.956 (inactive)

CCO/N=C(\CC)C1=C(O)CC(c2c(C)cc(C)cc2C)CC1=O (centres undefined)
growth AUC (Roseburia intestinalis): 0.945 (inactive) | growth AUC (Streptococcus salivarius): 0.967 (inactive)

COc1ccc(C(c2ccc(OC)cc2)C(Cl)(Cl)Cl)cc1
growth AUC (Roseburia intestinalis): 0.987 (inactive) | growth AUC (Streptococcus salivarius): 0.992 (inactive)

CC(C)N(C(=O)CCl)c1ccccc1
growth AUC (Roseburia intestinalis): 0.963 (inactive) | growth AUC (Streptococcus salivarius): 1.04 (inactive)

c1nc[n]([Sn]([CH]2CCCCC2)([CH]2CCCCC2)[CH]2CCCCC2)n1
growth AUC (Roseburia intestinalis): 0.654 (active) | growth AUC (Streptococcus salivarius): 1.01 (inactive)

O=C(O)COc1ccc(Cl)cc1Cl
growth AUC (Roseburia intestinalis): 1.03 (inactive) | growth AUC (Streptococcus salivarius): 0.989 (inactive)

CNC(=O)CSP(=O)(OC)OC
growth AUC (Roseburia intestinalis): 1.02 (inactive) | growth AUC (Streptococcus salivarius): 1.01 (inactive)

O=C(O)c1cc(Cl)ccc1Cl
growth AUC (Roseburia intestinalis): 0.993 (inactive) | growth AUC (Streptococcus salivarius): 1.01 (inactive)
